These results are taken from PubChem BioAssay (NCI).

The panel holds about 83,000 compounds, 20% with a hit somewhere; the sample as a whole holds those more often.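 How to read the values: 0–100, growth inhibition (40 = 60% inhibited); 0, no net growth; -100 to 0, cell death (-40 = 40% of starting cells died; -100 = all dead).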 A number with no mark means an inactive call. The source made the active and inactive calls. Rule for the calls: active = growth percent below 10; inactive = the rest.

Common to all, as to experiment: NCI-60 one-dose screen, 48 h (100 = growth as untreated, 0 = no growth, -100 = all killed)
One experiment relates to SK-MEL-2 melanoma. The note with it: 10 µM unless noted.
The test system of a further experiment is EKVX NSCLC. The following applies: 10 µM unless noted.
For another experiment, the system named is SN12C renal. The following applies: 10 µM unless noted.
The next experiment relates to UO-31 renal. The following applies: 10 µM unless noted.
The next experiment relates to TK-10 renal. The following applies: 10 µM unless noted.
Another experiment has as its system ACHN renal. The note with it: 10 µM unless noted.
The test system of a further experiment is CAKI-1 renal. The note with it: 10 µM.
The test system of a further experiment is CCRF-CEM leukemia. The following applies: 10 µM unless noted.
For another experiment, the system named is MOLT-4 leukemia. The following applies: 10 µM unless noted.
The next experiment relates to SR leukemia. The note with it: 10 µM unless noted.
Another experiment relates to OVCAR-8 ovarian. The following applies: 10 µM unless noted.
The next experiment relates to OVCAR-5 ovarian. The note with it: 10 µM unless noted.
A further experiment relates to OVCAR-4 ovarian. The following applies: 10 µM unless noted.
The test system of the next experiment is SK-OV-3 ovarian. The following applies: 10 µM unless noted.
Another experiment relates to IGROV1 ovarian. The following applies: 10 µM unless noted.
The subject of a further experiment is OVCAR-3 ovarian. The note with it: 10 µM unless noted.
A further experiment has as its system HS 578T breast. The following applies: 10 µM unless noted.
The next experiment concerns NCI/ADR-RES ovarian. The note with it: 10 µM unless noted.
The next experiment relates to A498 renal. The following applies: 10 µM unless noted.
Another experiment deals with RPMI-8226 leukemia. The note with it: 10 µM unless noted.

Consider `O=C(Nc1ccc(Cl)cc1)Nc1nc2ccc([N+](=O)[O-])cc2s1`, for which the growth in the experiment with SK-MEL-2 melanoma was -40.8% (active); with EKVX NSCLC, 4.04% (active); in the experiment with SN12C renal, -0.314% (active); in the experiment with UO-31 renal it was 3.55% (active); with TK-10 renal, -20.5% (active); in the experiment on ACHN renal, 0.28% (active). The growth is -16.5% (active) with CAKI-1 renal; 4.8% (active) in the experiment on CCRF-CEM leukemia; -7.74% (active) in the experiment on MOLT-4 leukemia; -24.3% (active) with SR leukemia; 6.03% (active) in the experiment with OVCAR-8 ovarian; 18.4% in the experiment on OVCAR-5 ovarian. Moreover, the growth in the experiment on OVCAR-4 ovarian is -4.3% (active); with SK-OV-3 ovarian it was -12.3% (active); with IGROV1 ovarian it was 14.7%; in the experiment with OVCAR-3 ovarian it was -26.6% (active); in the experiment with HS 578T breast, -15.8% (active); in the experiment on NCI/ADR-RES ovarian, -6.91% (active).
Consider `CC(=O)NC(C)(C)C(=O)N1CCC[C@H]1C(=O)NC(C)(C)C(=O)N[C@@H](C)C(=O)NC(C)(C)C(=O)NC(C)(C)C(=O)N[C@@H](CCC(N)=O)C(=O)NC(C)(C)C(=O)N[C@H](C(=O)NC(C)(C)C(=O)NCC(=O)N[C@@H](CC(C)C)C(=O)NC(C)(C)C(=O)N1CCC[C@H]1C(=O)N[C@H](C(=O)NC(C)(C)C(=O)NC(C)(C)C(=O)N[C@@H](CCC(N)=O)C(=O)N[C@@H](CCC(N)=O)C(=O)N[C@H](CO)Cc1ccccc1)C(C)C)C(C)C`, for which the growth is 0.326% [4.25 µM] (active) in the experiment on SK-MEL-2 melanoma; 65% [4.25 µM] in the experiment with EKVX NSCLC; 13.4% [4.25 µM] in the experiment with SN12C renal; 97.7% [4.25 µM] in the experiment on UO-31 renal; 59.2% [4.25 µM] in the experiment on TK-10 renal; 96.3% [4.25 µM] with ACHN renal. In addition, the growth is 25% [4.25 µM] in the experiment on A498 renal; 36.3% [4.25 µM] with CCRF-CEM leukemia; 35.6% [4.25 µM] in the experiment with MOLT-4 leukemia; 30.2% [4.25 µM] in the experiment with SR leukemia; -17.4% [4.25 µM] (active) with RPMI-8226 leukemia; 46.3% [4.25 µM] in the experiment on OVCAR-8 ovarian. Also, the growth is 45.2% [4.25 µM] with OVCAR-5 ovarian; 24.5% [4.25 µM] in the experiment on OVCAR-4 ovarian; 17.1% [4.25 µM] with SK-OV-3 ovarian; 26.3% [4.25 µM] in the experiment with OVCAR-3 ovarian; 46% [4.25 µM] in the experiment with HS 578T breast; 101% [4.25 µM] with NCI/ADR-RES ovarian.
`CC(=O)NC(C)(C)C(=O)N1CCC[C@H]1C(=O)NC(C)(C)C(=O)N[C@@H](C)C(=O)NC(C)(C)C(=O)N[C@@H](C)C(=O)N[C@@H](CCC(N)=O)C(=O)NC(C)(C)C(=O)N[C@H](C(=O)NC(C)(C)C(=O)NCC(=O)N[C@@H](CC(C)C)C(=O)NC(C)(C)C(=O)N1CCC[C@H]1C(=O)N[C@H](C(=O)NC(C)(C)C(=O)NC(C)(C)C(=O)N[C@@H](CCC(N)=O)C(=O)N[C@@H](CCC(N)=O)C(=O)N[C@H](CO)Cc1ccccc1)C(C)C)C(C)C`: the growth was 91.2% [4.25 µM] in the experiment with SK-MEL-2 melanoma; 76.7% [4.25 µM] in the experiment with EKVX NSCLC; 32.2% [4.25 µM] with SN12C renal; 95.8% [4.25 µM] with UO-31 renal; 87.1% [4.25 µM] in the experiment on TK-10 renal; 110% [4.25 µM] in the experiment with ACHN renal. In addition, the growth with A498 renal is 81.9% [4.25 µM]; in the experiment with CCRF-CEM leukemia it was 62.8% [4.25 µM]; in the experiment on MOLT-4 leukemia, 75.3% [4.25 µM]; with SR leukemia, 83.9% [4.25 µM]; in the experiment on RPMI-8226 leukemia, 1.4% [4.25 µM] (active); in the experiment with OVCAR-8 ovarian it was 71.8% [4.25 µM]. The growth in the experiment with OVCAR-5 ovarian is 108% [4.25 µM]; in the experiment on OVCAR-4 ovarian it was 42.7% [4.25 µM]; in the experiment on SK-OV-3 ovarian it was 74% [4.25 µM]; in the experiment with IGROV1 ovarian it was 76.9% [4.25 µM]; with OVCAR-3 ovarian, 59.2% [4.25 µM]; with HS 578T breast it was 82.8% [4.25 µM]. Further, the growth in the experiment with NCI/ADR-RES ovarian is 99.5% [4.25 µM].
With `Cc1nn(-c2ccccc2)c2nc(CCl)[nH]c(=O)c12`, the growth in the experiment on SK-MEL-2 melanoma was 105%; with EKVX NSCLC, 99.2%; in the experiment on SN12C renal it was 95.7%; with UO-31 renal, -86.3% (active); in the experiment with TK-10 renal, 63.3%; in the experiment on ACHN renal it was 90.3%. In addition, the growth in the experiment on CAKI-1 renal was 99.6%; in the experiment on MOLT-4 leukemia it was 79.6%; in the experiment on SR leukemia it was 39.8%; with OVCAR-8 ovarian, 102%; in the experiment on OVCAR-5 ovarian, 112%; in the experiment with OVCAR-4 ovarian it was 110%. Further, the growth with SK-OV-3 ovarian is 122%; in the experiment with IGROV1 ovarian it was 97.4%; in the experiment on OVCAR-3 ovarian, 90.9%; in the experiment on HS 578T breast it was 120%; in the experiment on NCI/ADR-RES ovarian, 105%.
On to `CCCCCCNC(=O)Oc1ccc(/C(=C(/C)c2ccc(Cl)cc2)c2ccc(OCCN3CCCC3)cc2)cc1`, for which the growth was 78% in the experiment on SK-MEL-2 melanoma; 53.4% with EKVX NSCLC; 50.4% in the experiment on SN12C renal; 18.1% in the experiment with UO-31 renal; 86% in the experiment on TK-10 renal; 37.5% in the experiment on ACHN renal. In addition, the growth in the experiment on CAKI-1 renal was 55.3%; in the experiment on CCRF-CEM leukemia, 4.42% (active); in the experiment with RPMI-8226 leukemia, -35.8% (active); with OVCAR-8 ovarian it was 56.8%; in the experiment on OVCAR-5 ovarian, 67.8%; in the experiment on OVCAR-4 ovarian, 54.6%. Besides, the growth is 78.8% in the experiment on SK-OV-3 ovarian, 32.6% in the experiment on IGROV1 ovarian, 23.4% with OVCAR-3 ovarian and 50.4% in the experiment on NCI/ADR-RES ovarian.
`CN(C)C(=O)C1=NC(CO)C(=O)N(c2ccc(Cl)cc2)N1` (stereo not drawn): the growth was 99% in the experiment on SK-MEL-2 melanoma; 99.5% in the experiment with EKVX NSCLC; 105% in the experiment with SN12C renal; 82.5% in the experiment on UO-31 renal; 91.1% in the experiment on TK-10 renal; 101% in the experiment with ACHN renal. Moreover, the growth with CAKI-1 renal was 92%; in the experiment with CCRF-CEM leukemia it was 104%; in the experiment on MOLT-4 leukemia, 103%; with SR leukemia, 107%; in the experiment with OVCAR-8 ovarian, 104%; with OVCAR-5 ovarian, 96.5%. The growth in the experiment with OVCAR-4 ovarian was 114%; with SK-OV-3 ovarian, 114%; in the experiment with IGROV1 ovarian it was 101%; in the experiment with OVCAR-3 ovarian, 110%; with HS 578T breast it was 104%; in the experiment on NCI/ADR-RES ovarian, 104%.
As for `CC(C)=CCc1c2c(c(O)c3c1O[C@]14C(=C[C@@H]5C[C@H]1C(C)(C)O[C@@]4(C/C=C(/C)C(=O)O)C5=O)C3=O)CC(O)C(C)(C)O2` (stereo partly drawn), the growth is -71.3% (active) with SK-MEL-2 melanoma; -32.5% (active) in the experiment on EKVX NSCLC; 12.9% in the experiment on SN12C renal; -57.1% (active) in the experiment on UO-31 renal; -11% (active) in the experiment with ACHN renal; -75.6% (active) in the experiment on A498 renal. In addition, the growth is 5.72% (active) in the experiment with CCRF-CEM leukemia; -7.09% (active) in the experiment with MOLT-4 leukemia; -5.31% (active) with SR leukemia; -18.5% (active) in the experiment with RPMI-8226 leukemia; -25.1% (active) in the experiment with OVCAR-8 ovarian; -10.7% (active) in the experiment with OVCAR-5 ovarian. In addition, the growth was 18.7% with OVCAR-4 ovarian; 30.4% with SK-OV-3 ovarian; 5.2% (active) in the experiment on IGROV1 ovarian; -96.4% (active) in the experiment with OVCAR-3 ovarian; 15.7% with HS 578T breast; 18% with NCI/ADR-RES ovarian.
For `O=C(CCCCCCN1CC(=O)N2[C@@H](c3ccc(Cl)c(F)c3)c3[nH]c4ccccc4c3C[C@H]2C1=O)NO`, the growth is 104% in the experiment with SK-MEL-2 melanoma; 87.9% in the experiment with EKVX NSCLC; 83.8% in the experiment with SN12C renal; 75.3% in the experiment on UO-31 renal; 92.1% in the experiment with ACHN renal; 70.8% in the experiment with CAKI-1 renal. Further, the growth is 106% in the experiment on A498 renal; 41.2% with CCRF-CEM leukemia; 45.3% with MOLT-4 leukemia; 45.1% in the experiment on SR leukemia; 59.1% in the experiment with RPMI-8226 leukemia; 66.5% in the experiment with OVCAR-8 ovarian. In addition, the growth in the experiment with OVCAR-5 ovarian is 87.6%; in the experiment on OVCAR-4 ovarian, 84.3%; in the experiment with SK-OV-3 ovarian it was 81.8%; in the experiment with IGROV1 ovarian, 64.5%; in the experiment with OVCAR-3 ovarian, 83.6%; with HS 578T breast it was 98.4%. Moreover, the growth in the experiment with NCI/ADR-RES ovarian was 101%.
